Test systems include SK-MEL-2 melanoma; SN12C renal; UO-31 renal; TK-10 renal; ACHN renal; CAKI-1 renal; A498 renal; CCRF-CEM leukemia; MOLT-4 leukemia; EKVX NSCLC.
Holding throughout (experiment): NCI-60 one-dose screen, 48 h (100 = growth as untreated, 0 = no growth, -100 = all killed)
Details in all cases: 10 µM unless noted

Where “and” joins values, the source holds several entries; their conditions need not be identical. Equal values may be shown once. This is part of a sample that, as a whole, favours compounds with a hit. Of some 83,000 tested, about 20% had one in any assay.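 Interpretation: 100, growth as untreated; towards 0, rising growth inhibition; 0, no net growth; 0 to -100, cell death. Compounds scoring below 10 were considered active.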 Calls of active or inactive are those of the source.

As to `CCCCN(CCCC)CCCCCCCCCCO`, the growth in the test with SK-MEL-2 melanoma is 86.9% (inactive); in the test on SN12C renal it was 107% (inactive); with UO-31 renal, 81.3% (inactive); in the test with TK-10 renal, 93.6% (inactive); with ACHN renal, 97.1% (inactive); in the test on CAKI-1 renal, 105% (inactive). For the same compound, the growth in the test on A498 renal is 123% (inactive); in the test on CCRF-CEM leukemia, 98% (inactive); with MOLT-4 leukemia, 83% (inactive).
Turning to `O=C1CSC(=S)N1Cc1cccnc1`, the growth with SK-MEL-2 melanoma was 85.8% (inactive); with SN12C renal, 103% (inactive); in the test on UO-31 renal, 71% (inactive); with TK-10 renal, 9.3% (active); in the test on ACHN renal it was 97.2% (inactive); in the test with CAKI-1 renal, 63.9% (inactive). Further, the values for the growth in the test on CCRF-CEM leukemia and in the test on MOLT-4 leukemia were 12.9% (inactive) and 51.4% (inactive), respectively.
Consider `S=C1SCN(Cc2cccs2)CN1Cc1cccs1`, for which the growth with SK-MEL-2 melanoma is 99% (inactive); in the test on SN12C renal, 98.7% (inactive); in the test with UO-31 renal, 88.8% (inactive); in the test on TK-10 renal, 90.7% (inactive); with ACHN renal, 105% (inactive); in the test on CAKI-1 renal it was 99.4% (inactive). The figures for the growth in the test on A498 renal, with CCRF-CEM leukemia and with MOLT-4 leukemia were 95.7% (inactive), 70.9% (inactive) and 100% (inactive), respectively.
As for `CN(C)c1ccc(C(C#N)(c2ccccc2)c2ccc(N(C)C)cc2)cc1`, the growth in the test on SK-MEL-2 melanoma is 85.2% (inactive); with SN12C renal it was 14.4% (inactive); with UO-31 renal it was 53% (inactive); in the test with TK-10 renal it was 71.8% (inactive); in the test on ACHN renal it was 49.3% (inactive); in the test on CAKI-1 renal, 79.4% (inactive). Besides, the growth was 69.3% (inactive) with CCRF-CEM leukemia and 68.5% (inactive) with MOLT-4 leukemia.
`O=[N+]([O-])c1cc(-c2ccccc2)c(O)c([N+](=O)[O-])c1`: the growth in the test on SK-MEL-2 melanoma was 75.2% (inactive); in the test with SN12C renal it was 73.7% (inactive); in the test with TK-10 renal, 89.2% (inactive); in the test with ACHN renal, 87.7% (inactive); with A498 renal it was 82.3% (inactive); with CCRF-CEM leukemia it was 16.3% (inactive). Also, the growth with MOLT-4 leukemia was 71.9% (inactive).
With `CC1(O)CCCCCC1`, the growth with SK-MEL-2 melanoma is 105% (inactive); with UO-31 renal it was 82.6% (inactive); in the test with TK-10 renal, 99.5% (inactive); in the test on ACHN renal, 103% (inactive); with CAKI-1 renal, 101% (inactive); with A498 renal, 75.3% (inactive). For the same compound, the results for the growth in the test with CCRF-CEM leukemia and in the test with MOLT-4 leukemia were 92.7% (inactive) and 92.8% (inactive), respectively.
Consider `O=[N+]([O-])c1ccc(N2CCN(Cc3ccccc3)CC2)c2c1no[n+]2[O-]`, for which the growth is 64.8% (inactive) with SK-MEL-2 melanoma; -78.1% (active) with UO-31 renal; -15.7% (active) with TK-10 renal; -91.6% (active) in the test on ACHN renal; 15.3% (inactive) in the test on CAKI-1 renal; 47.6% (inactive) in the test with A498 renal. Besides, the growth with CCRF-CEM leukemia was -31.6% (active); with MOLT-4 leukemia, -29.8% (active).
On to `CCCCCCCCCCCCN1C(C)=CS/C1=C\C=C\c1scc(C)[n+]1CCCCCCCCCCCC`, for which the growth in the test on SK-MEL-2 melanoma was 1.51% (active); with SN12C renal, 18.2% (inactive); in the test on UO-31 renal it was 62.6% (inactive); in the test with TK-10 renal, 11.9% (inactive); in the test with ACHN renal, 38.6% (inactive); in the test with CAKI-1 renal it was 27.5% (inactive). The growth in the test on CCRF-CEM leukemia was 20% (inactive); in the test with MOLT-4 leukemia it was 11.1% (inactive).
On to `CCC(C)(O)Cc1ccc(Cl)cc1` (centres undefined), for which the growth with EKVX NSCLC was 111% (inactive); in the test on SN12C renal, 103% (inactive); in the test with UO-31 renal it was 94.2% (inactive); in the test with TK-10 renal, 97.6% (inactive); with ACHN renal it was 111% (inactive); with CAKI-1 renal it was 101% (inactive). The growth is 89.5% (inactive) with A498 renal, 105% (inactive) in the test on CCRF-CEM leukemia and 98.4% (inactive) in the test with MOLT-4 leukemia.
Take `O=[N+]([O-])c1ccc2c(c1)Cc1ccccc1-2`: the growth in the test with EKVX NSCLC is 61.1% (inactive); in the test on SN12C renal, 101% (inactive); with UO-31 renal, 82.9% (inactive); in the test on ACHN renal it was 94.2% (inactive); in the test with CAKI-1 renal it was 99% (inactive); with A498 renal, 82.4% (inactive). The growth was 91.4% (inactive) with CCRF-CEM leukemia and 86.2% (inactive) in the test on MOLT-4 leukemia.
For `O=C(O)CCCOc1cc(-c2ccccc2F)nc2cc3c(cc12)OCO3`, the growth with TK-10 renal was 53.8% [100 µM] (inactive) and 2.37% [100 µM] (active).
As to `Cc1ccc(N2C(=O)C=CC2=O)cc1`, the growth in the test on EKVX NSCLC was 116% (inactive); in the test with SN12C renal, 93.7% (inactive); in the test with UO-31 renal it was 90% (inactive); in the test on TK-10 renal it was 99.5% (inactive); in the test on ACHN renal, 68.1% (inactive); in the test with CAKI-1 renal, 86.1% (inactive). The growth in the test on CCRF-CEM leukemia was 13.7% (inactive).
For `O=[n+]1c2ccccc2n([O-])c2cc(Cl)ccc21`, the growth is 62.3% (inactive) in the test with SN12C renal; 55.7% (inactive) in the test on UO-31 renal; 102% (inactive) with TK-10 renal; 20.7% (inactive) with ACHN renal; 19.3% (inactive) in the test on CAKI-1 renal; 81.6% (inactive) in the test with A498 renal. Further, the results for the growth in the test on CCRF-CEM leukemia and in the test with MOLT-4 leukemia were -6.38% (active) and -30.4% (active), respectively.
As to `CCCN(CCC)C(=O)c1ccc(C)cc1`, the growth in the test on EKVX NSCLC was 89.2% (inactive); in the test on UO-31 renal it was 94.1% (inactive); in the test with TK-10 renal, 99.6% (inactive); in the test on ACHN renal, 102% (inactive); in the test with CAKI-1 renal it was 99.2% (inactive); in the test on A498 renal, 27% (inactive). In addition, the growth in the test with CCRF-CEM leukemia was 85.7% (inactive); in the test with MOLT-4 leukemia, 101% (inactive).
Regarding `O=C(C[P+](c1ccccc1)(c1ccccc1)c1ccccc1)c1ccccc1`, the growth with EKVX NSCLC is 88.5% (inactive); with SN12C renal, 87.9% (inactive); in the test with UO-31 renal it was 71.8% (inactive); in the test with TK-10 renal, 94.4% (inactive); with ACHN renal, 94.3% (inactive); in the test with CAKI-1 renal, 84.5% (inactive). Moreover, the growth in the test on A498 renal was 79.8% (inactive); in the test on CCRF-CEM leukemia, 90.5% (inactive); with MOLT-4 leukemia, 92.3% (inactive).
Consider `COc1ccc2c(c1)C(N)=C(c1ccccc1)C2=O`, for which, in the test with TK-10 renal, the growth is 99.7% [100 µM] (inactive) and 3.68% [100 µM] (active).
In the case of `O=C(c1ccccc1)C(O)C(Br)(CBr)c1ccccc1` (centres undefined), the growth in the test with EKVX NSCLC is 108% (inactive); with SN12C renal it was 91.6% (inactive); in the test on UO-31 renal, 96.3% (inactive); in the test on TK-10 renal, 87.6% (inactive); in the test with ACHN renal, 93.2% (inactive); in the test with CAKI-1 renal it was 102% (inactive). Moreover, the growth in the test with CCRF-CEM leukemia is 50% (inactive); in the test with MOLT-4 leukemia, 75.1% (inactive).

(Values after PubChem BioAssay (NCI).)
